TbPYK inhibitor: T. brucei pyruvate kinase inhibition | Q57TT1 | TbPYK enzyme, Kinase-Glo Plus ATP luminescence, 45 min | Potency, µM (doses to about 76.8 µM), for the others: at the highest dose activity, negative = inhibition, usual class: inhibitors | 410,000 compounds, 0.12% hits; further: potency means the concentration at half of the fitted maximal effect; on the % scale 0 is the no-effect control and ±100 the full control effect; nearly all actives have a fitted effect of over 50% in size
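ADP (130 uM final) triggers the TbPYK reaction after compound addition; incubation is 45 min at room temperature. Kinase-Glo Plus is then added and luminescence imaged. Normalized data are fitted to concentration-effect curves.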
SARS PLpro yeast: blocks SARS-CoV papain-like protease in a yeast assay. S. cerevisiae expressing SARS-CoV PLpro, growth rescue. Potency, µM (titrated, usually from 32.9 µM), inactives show at the highest dose activity, positive = growth rescue, usual class: activators. 330,000 compounds, 0.19% hits. AID 485353; calls by dose curve; further: potency means the concentration at half of the fitted maximal effect; 0% is about no effect; nearly all actives have a fitted effect of over 55% in size
NS1 inh: inhibitors of influenza NS1 protein function. Potency, µM (titrated, usually from 46.1 µM), without a hit: top-dose activity, positive = more growth. 270,000 compounds, 0.4% hits; calls by dose curve; further: potency means the concentration at half of the fitted maximal effect; actives are rising curves; nearly all actives have a fitted effect of over 50% in size
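A cell-based growth assay was used: compounds that relieve NS1-induced slow growth of budding yeast raise OD600. Assay medium was yeast nitrogen base with ammonium sulphate and -URA supplement, pH 6.0, with 2% galactose.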
Shiga inhibitor: blocks Shiga toxin action in Vero cells. Vero cells, Shiga toxin protein synthesis inhibition reporter. AID 2315. inhibition, % at 38.7 µM. 290,000 compounds, 9.2% hits; in the data active means inhibition mostly above about 28%, no sharp cut-off; inactive means mostly below about 43%; further: 0% is about no effect
CHX counter: affects cycloheximide protein synthesis inhibition readout, counter-screen | cell reporter, cycloheximide protein synthesis inhibition counterscreen | AID 2314 | max response, % | 300,000 compounds, 12% hits; in the data active means max response mostly above about 13%, no sharp cut-off; inactive means mostly below about 14%; further: read at 38.3 µM for the half of the compounds with a filed dose; 0% is about no effect
LmPK inh: LmPK (Leishmania mexicana) enzyme inhibition. 290,000 compounds, 0.37% hits. AID 1721. Potency, µM (series often up to 57.5 µM), for the others: top-dose activity change, negative = inhibition, hits mostly inhibitors. purified LmPK, Kinase-Glo ATP luminescence, 1 h. Q27686; further: potency means the concentration at half of the fitted maximal effect; on the % scale 0 is the no-effect control and ±100 the full control effect
Target sequence (Q27686 whole entry, looked up): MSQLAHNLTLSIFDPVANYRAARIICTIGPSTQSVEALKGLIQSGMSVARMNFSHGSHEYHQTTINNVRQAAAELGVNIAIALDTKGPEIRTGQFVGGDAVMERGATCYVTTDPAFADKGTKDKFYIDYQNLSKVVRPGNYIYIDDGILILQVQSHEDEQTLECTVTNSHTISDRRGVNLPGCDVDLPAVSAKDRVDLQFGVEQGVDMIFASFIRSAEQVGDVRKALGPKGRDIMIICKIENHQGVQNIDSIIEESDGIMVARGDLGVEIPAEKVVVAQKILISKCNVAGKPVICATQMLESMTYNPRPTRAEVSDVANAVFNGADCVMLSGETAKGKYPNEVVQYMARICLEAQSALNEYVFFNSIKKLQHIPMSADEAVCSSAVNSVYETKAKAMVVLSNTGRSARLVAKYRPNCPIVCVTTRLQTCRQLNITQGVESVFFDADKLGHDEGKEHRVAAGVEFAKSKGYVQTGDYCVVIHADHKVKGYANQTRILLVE
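Screened at intermediate enzyme activity to detect both inhibitors and activators: LmPK at 0.1 nM, with a 0.5 nM enzyme column as activation reference. PEP 0.5 mM, ADP 0.1 mM; ATP detected by luminescence after 1 h.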
* = called active by the depositor; ? = inconclusive; / = no result shown; [ ] = dose if it differs, or a comment. The sample as a whole holds a higher share of hits than the screen did. Unless noted, the call rests on the fitted dose curve; in most records, active means well fitted curve in the direction sought with a large enough effect; inconclusive means small, poorly fitted or top-dose-only effect, or another doubt; inactive means no such curve, though single readings can be large; an effect the other way counts as inactive or inconclusive.

SMILES	TbPYK inhibitor	SARS PLpro yeast	NS1 inh	Shiga inhibitor	CHX counter	LmPK inh
Cc1c(C(=O)Nc2ccccc2Cl)sc2ncnc(N(C)C3CCCCC3)c12	1%	/	/	/	/	/
CCN1CCc2c(sc(NC(=O)c3ccc4ccccc4c3)c2C(N)=O)C1	/	-1%	-24%	28	20*	-1%
C/C(=N\Nc1ccc(C(=O)O)cc1)c1ccc2c(c1)Nc1ccccc1S2	-18%	-4%	1%	48*	69*	-2%
Nc1c2c(nc3ccccc13)CCCC2=O	-4%	0%	6%	14	17*	1%
Cc1ccc(NC(=O)Cn2c(=O)oc3cc(S(=O)(=O)N4CCC(C)CC4)ccc32)cc1Cl	-12%	/	/	/	/	/
O=C1c2oc3ccccc3c(=O)c2C(c2ccccc2)N1Cc1ccc2c(c1)OCO2 (centres undefined)	0%	/	/	/	/	/
CCCCC(=O)NC(=S)NNC(=O)CC#N	-4%	1%	-4%	34	-2	-2%
CC(C)(C)C(=O)Nc1nc2c(s1)COc1ccccc1-2	-7%	?	2%	46*	19*	3%
O=C(Oc1ccc2ccc(O)cc2c1)c1ccccc1Cl	0%	-13%	-44%	44*	32*	0%
CCOc1cccc(N2CCN(CCNC(=O)Nc3ccc(C)cc3)CC2)c1C	-6%	-5%	-6%	-2	-2	-2%
CS(=O)(=O)N(CC(=O)NCCSC1CCCCC1)c1ccccc1	-11%	1%	4%	-8	-2	1%
O=C(Nc1cccc([N+](=O)[O-])c1)c1ccc(CN2CCOCC2)cc1	3%	11%	27%	85*	39*	6%
COc1ccccc1NC(=O)O/N=C(\N)c1ccccc1	-22%	-2%	-56%	24	10	4%
CCSc1nc(C2CC2)cc(-c2ccco2)c1C#N	-11%	-7%	-3%	-10	-4	4%
Cc1ccc2nc(-c3ccc(NC(=O)COc4ccccc4C(C)(C)C)cc3)sc2c1	1%	/	/	/	/	/
CC1CCCCN1C(=O)CSc1nnc(-c2ccccc2F)o1 (centres undefined)	0%	1%	0%	94*	35*	0%
CC1CCCN(Cc2c(O)ccc3c(=O)c(-c4nc5ccccc5s4)c(N)oc23)C1 (centres undefined)	1%	-5%	-27%	10	5	-1%
CCC1(c2cnc[nH]2)Cc2ccccc2C1	-9%	/	/	/	/	/
Cc1nc2ncnn2c(C)c1CCC(=O)NCc1ccccc1Cl	-1%	/	/	/	/	/
CN(C)c1ccc(C(=O)OCC(=O)N2CCCCCC2)cc1	6%	0%	/	106*	36*	-7%
c1ccc(NCc2cccnc2)cc1	6%	9%	-2%	-15	-2	-2%
O=C(c1ccc(Br)cc1)c1coc2ccc(O)cc12	0%	/	/	/	/	/
O=[N+]([O-])c1cc2no[n+]([O-])c2cc1N1CCCCC1	14µM*	/	/	/	/	/
CC(OC(=O)CNS(=O)(=O)c1ccc(C#N)cc1)C(=O)Nc1cccc(C#N)c1 (centres undefined)	0%	3%	/	/	/	/
Cc1cccc(C(=O)N/N=C/c2ccoc2)c1	0%	3%	4%	78*	36*	-9%
Cc1occc1C(=O)N/N=C/c1ccc(-c2ccccc2)cc1	?	-41%	-1%	75*	37*	-14%
Cc1csc(Nc2nc(N)c(C(=O)Nc3ccccc3)o2)n1	-8%	0%	-4%	98*	39*	1%
N/C(=N\O)c1ccc(NC(=O)c2ccc(Br)o2)cc1	-15%	-3%	1%	81*	45*	-8%
CN(C(=O)c1cccc(NC(=O)Cc2ccc(NC(=O)C3CCN(S(=O)(=O)c4cccc([N+](=O)[O-])c4)CC3)cc2)c1)C1CC1	1%	/	/	/	/	/

Compound activity deposited in PubChem BioAssay by National Center for Advancing Translational Sciences (NCATS).
